# Bioassay records deposited in PubChem by National Center for Advancing Translational Sciences (NCATS).
# ALDH1A1 inh = qHTS Assay for Inhibitors of Aldehyde Dehydrogenase 1 (ALDH1A1) | Aldehyde dehydrogenase 1A1 (Homo sapiens), P00352 | Purified ALDH1A1, NADH fluorescence, propionaldehyde substrate | Potency, µM (highest dose often 75.3 µM), inactives show top-dose activity, negative = inhibition, usual class: inhibitors | 220,000 tested, 7.3% active | AID 1030, 2008; active means well fitted inhibition curve with a large enough effect, not every such curve was filed as active; inconclusive means small, poorly fitted or top-dose-only effect, or another doubt; inactive means no such curve, though single readings can be large or run the other way;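 further: plate controls were no enzyme wells and a reference inhibitor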
# VP16 counter = VP16 counterscreen qHTS for inhibitors of ROR gamma transcriptional activity. Drosophila S2 Gal4-VP16 UAS-luciferase, luminescence, 20 h. Potency, µM (titrated, usually from 53.6 µM), without a hit: top-dose activity, negative = inhibition, hits mostly inhibitors. 310,000 tested, 3.5% active. AID 2546, 2010;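 further: Gal4-VP16 expression switched on by copper sulfate through the metallothionein promoter; nearly all actives have a fitted effect of over 50% in size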
# PLK1 PBD inh = qHTS for Inhibitors of PLK1-PDB (polo-like kinase 1 - polo-box domain): Primary Screen; Plk1 PBD binding of FITC phosphopeptide, fluorescence polarization; Potency, µM, without a hit: max response, negative = inhibition, most hits filed as inhibitors; 360,000 tested, 2.8% active; further: series mostly up to about 57 µM; nearly all actives have a fitted effect of over 65% in size
# Target sequence (P53350 whole entry, looked up, the tested form may be a part): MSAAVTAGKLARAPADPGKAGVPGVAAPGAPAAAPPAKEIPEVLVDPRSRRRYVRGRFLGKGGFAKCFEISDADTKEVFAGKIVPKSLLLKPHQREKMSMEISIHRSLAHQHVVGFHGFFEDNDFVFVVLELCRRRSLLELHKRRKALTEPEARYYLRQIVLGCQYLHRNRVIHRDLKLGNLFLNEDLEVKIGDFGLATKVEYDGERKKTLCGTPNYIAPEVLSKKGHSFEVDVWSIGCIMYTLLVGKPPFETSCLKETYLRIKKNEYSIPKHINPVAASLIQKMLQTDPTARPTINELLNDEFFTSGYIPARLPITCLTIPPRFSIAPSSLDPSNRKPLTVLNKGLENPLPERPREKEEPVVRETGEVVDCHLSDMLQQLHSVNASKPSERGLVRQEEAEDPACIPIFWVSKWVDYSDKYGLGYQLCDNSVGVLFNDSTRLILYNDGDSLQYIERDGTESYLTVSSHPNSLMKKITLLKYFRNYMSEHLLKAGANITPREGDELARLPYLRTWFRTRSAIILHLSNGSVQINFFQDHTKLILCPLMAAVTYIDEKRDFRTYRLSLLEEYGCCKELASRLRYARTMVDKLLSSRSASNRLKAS
# RORgamma inh = qHTS for inhibitors of ROR gamma transcriptional activity; 310,000 tested, 5.4% active; AID 2551, 2010; Drosophila S2 Gal4-RORgamma UAS-luciferase reporter, 20 h; Potency, µM (series often up to 53.6 µM), inactives show at the top dose activity change, negative = inhibition, hits mostly inhibitors; further: nearly all actives have a fitted effect of over 60% in size
#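 Luciferase reporter read in Schneider cells carrying Gal4-RORγ (mouse) and UAS-Photinus luciferase; cells given compound 1 h before 700 uM copper sulfate induction, then incubated 20 h at ambient temperature.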
# Sfp inh = qHTS Assay for Inhibitors of Bacillus subtilis Sfp phosphopantetheinyl transferase (PPTase). 4'-phosphopantetheinyl transferase ffp (Bacillus subtilis), Q9F4F7. Biochemical Sfp PPTase activity, qHTS. Potency, µM, without a hit: largest response in the series, negative = inhibition, actives largely listed as inhibitors. 310,000 tested, 3.5% active;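 further: the enzyme is Sfp with the accession as filed and its product quenches rhodamine fluorescence; 0% = enzyme reaction without inhibitor and -100% = no enzyme wells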
#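 Buffer: 50 mM Hepes-Na pH 7.6, 10 mM MgCl2, 0.01% Nonidet P-40, 0.01% BSA. Enzyme 15 nM, pre-exposed to compound 15 min; substrates then added and fluorescence change tracked over 30 min.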
# An asterisk follows results filed as active; ? = inconclusive; . = not tested or not shown; ! = not active in a repeat; [ ] = another dose, or the depositor's remark. Shown are actives, neighbours in structure and some others; about 12% of the full set was active somewhere. Unless noted, the call rests on the fitted dose curve; in most records, active means well fitted curve in the direction sought with a large enough effect; inconclusive means small, poorly fitted or top-dose-only effect, or another doubt; inactive means no such curve, though single readings can be large; an effect the other way counts as inactive or inconclusive. Unless noted, on the % scale 0 is the no-effect control and ±100 the full control effect; potency means the concentration at half of the fitted maximal effect.
SMILES,ALDH1A1 inh,VP16 counter,PLK1 PBD inh,RORgamma inh,Sfp inh
C[C@H](NC(=O)N1CCn2c1nc1ccccc12)C(=O)N1CCCCC1,.,1%,8.4µM*,-8%,1%
O=C(COC(=O)CCc1nc2ccccc2c(=O)[nH]1)Nc1ccccc1OC(F)F,.,.,-14%,.,.
Cc1ccc(-c2ccc(C(=O)Nc3cccc(F)c3)o2)c2ccccc12,?,?,-2%,7%,71µM*
Nc1sc(-c2ccccc2)cc1C(=O)N1CCN(c2ccccc2)CC1,.,.,-7%,.,.
COc1ccc(Cn2nnnc2C(c2cccnc2)N2CCN(c3ccc(O)cc3)CC2)cc1 (stereo not given),?,-4%,-2%,31%,?
O=c1cc(-c2ccccc2)oc2cc(O)c(O)c(O)c12,15µM*!,?,-26%,28µM*,28µM*!
COc1ccc(C(C(=O)NC2CCCC2)N2CCc3ccccc32)cc1 (stereo not given),2%,21%,-4%,-2%,8%
Cc1nn(C)c(C)c1S(=O)(=O)N1CCCC(C(=O)N2CCN(c3ccc(Cl)cc3)CC2)C1 (stereo not given),?,7%,3.4µM*,-2%,12%
COc1cccc2oc(-c3ccccc3)cc(=O)c12,?,?,.,11µM*,7%
CCCC(=O)N1CCCC1(C)C(=O)Nc1cc(OC)c(OC)c(OC)c1 (stereo not given),.,.,-5%,.,.
COc1cc(OC)cc(-c2nc3ccccc3c(=O)n2OC(=O)c2ccc(Br)cc2)c1,-4%,11µM*,-22%,10µM*,11%
Cc1c(C(=O)N2CCN(c3cccc(Cl)c3)CC2)cccc1[N+](=O)[O-],?,4%,30µM*,?,-2%
CC(NC(=S)Nc1ccc(OC(F)F)c(Cl)c1)C(C)(C)C (stereo not given),4%,13µM*,2%,2.8µM*,10%
CC1=C(C(=O)OCc2ccccc2)C(c2ccc3ccccc3c2)NC(=O)N1CCCCCC(=O)O (stereo not given),-8%,-1%,-13%,7.9µM*,-7%
O=C(O)/C=C/c1ccc(S(=O)(=O)NCc2cccnc2)cc1,.,4%,24µM*,8%,15%
Cc1nn(-c2ccccc2)cc1C(c1c(N)[nH]c(=S)[nH]c1=O)c1c(N)[nH]c(=S)[nH]c1=O,2%,7%,-24%,-8%,22µM*
O=[N+]([O-])c1ccccc1CN1CCN(Cc2ccccn2)CC1,?,5%[10 µM],17µM*,-38%,50µM*
O=C1C(C=Nc2ccccc2O)=C(O)c2ccccc21,6%,7.1µM*,-4%,4µM*,0%
Cc1ccc(CN2C(=O)N/C(=C\c3ccc(-c4ccc(C(=O)O)cc4C)o3)C2=O)cc1,?,-4%,?,14%,-27%
CCCCN(CC)Cc1ccc(CNC(=S)Nc2ccc(C)cc2Cl)o1,?,-27%,-28%,16µM*,-13%
CCOc1cc(/C=C2/SC(=S)N(CC3CCCO3)C2=O)ccc1O (stereo not given),0.45µM*,2%,9%,27%,48%
O=C(Nc1ccc(N2CCOCC2)cc1)c1ccc2nc(-c3ccco3)c(-c3ccco3)nc2c1,3%,-24%,-10%,-20%,-8%
CCCCN1CC(COCc2ccccc2)Oc2cccc(OCCN3C(=O)[C@@H]4[C@H](C3=O)C3C=C[C@H]4C3)c2S1(=O)=O (stereo not given in full),.,.,-9%,.,.
O=C(Nc1ccccc1)c1cc(C2CCCCN2C(=O)OCCF)on1 (stereo not given),.,.,-15%,.,.
O=S(=O)(CCc1ccccc1)c1nnnn1-c1ccccc1,8%,-4%,.,-1%,27%
SMILES,ALDH1A1 inh,VP16 counter,PLK1 PBD inh,RORgamma inh,Sfp inh
FC(F)Oc1ccccc1NC(=S)NCc1ccco1,?,3%,-15%,15%,-4%
Cc1ccc(/C=N/N(C)S(=O)(=O)c2ccc(C)cc2)cc1,.,18µM*,-2%,16%,5%
Cn1c(=O)n2n(c1=O)[C@H]1[C@H](O)[C@H]3O[C@@H]3/C(=N/OC[C@@H](O)COCc3ccco3)[C@@H]1CC2,3%[13.5 µM],-6%[10 µM],.,-2%[10 µM],5%
CC(C)C[C@@H](CC(=O)N[C@@H](CCCN)CC(=O)N[C@@H]1CCNC[C@H]1C(=O)N[C@H](CC(=O)N[C@@H](CCC(=O)O)CC(=O)O)CC(C)C)NC(=O)[C@@H]1CCCC[C@H]1N,?,-2%,.,8%,-1%
COc1ccc(/C=C(\C#N)C(=O)C(C)(C)n2cncn2)cc1,-2%,-2%,13µM*,-7%,-6%
COc1ccc(NC(=O)CN2C(=O)C3CC=CCC3C2=O)cc1Cl (stereo not given),.,.,2%,.,.
O=C(CN1CCN(c2ccc(O)cc2)CC1)Nc1ccc(SC(F)F)cc1,8.9µM*,?,-7%,?,35µM*
CCNC(=O)COC(=O)c1cc(-c2ccco2)nc2ccccc12,?,0%,?,37%,16µM*
CCNC(=S)NNC(=O)c1cccnc1,2%,-5%,-6%,-2%,0%
Oc1ccc(CNCc2ccccc2)c2cccnc12,17%[13.5 µM],.,.,.,.
CCN(CC)CCN(Cc1cc2cc3c(cc2[nH]c1=O)OCCO3)C(=S)NCC1CCCO1 (stereo not given),?,0%,-1%,7%,5µM*
COc1ccc(NC(=O)N2CCCC3(CCN(C(=O)c4cnccn4)CC3)C2)cc1,4%,4%,.,-3%,14%
COC(=O)[C@@]1(Cc2ccccc2)[C@H]2c3cc(C(=O)N4CCCC4)n(Cc4ccc(OC)c(OC)c4)c3C[C@H]2CN1C(=O)c1ccccc1,-4%,-12%,.,3%,-2%
O=c1c2ccccc2nc(-c2ccccc2)n1CCN1CCOCC1,13µM*,-2%,1%,7%,10%
COc1ccc(-c2nsc(SCC(=O)Nc3cc(C)on3)n2)cc1,28µM*,.,9.5µM*,-8%[0.365 µM],16µM*
CCOc1ccc2ncc(C(=O)c3ccc(OC)cc3)c(N3CCN(CC)CC3)c2c1,0.71µM*,11%,-7%,5%,3%
